The campaign covered roughly 48,000 compounds. About 13,000 (27%) showed an effect of 50% or more. Some of the results follow.
Tested on: Wolbachia pipientis
Assay: Anti-Wolbachia Cell-Based Screen
Type: functional
Set-up: scale not given: in the data most compounds retested in dose-response had high values
Details: 5 µM

Row | SMILES | Percent Effect [%]
1 | CC[C@H](C)[C@H](NC(=O)c1ccccc1-n1cnnn1)C(=O)OC | 39.09
2 | NC(=O)C(CNC(=O)Cc1ccsc1)Cc1ccc(F)cc1 (configuration not stated) | 90.7
3 | Cn1cc(CN2C[C@@H]3CCCO[C@@H]3[C@H](N3CCCC3=O)C2)cn1.O=C(O)C(F)(F)F | -11.94
4 | Cc1nc(CNC(=O)CCN2CCN(c3ccccc3)CC2)oc1C | 0.8962
5 | O=C(CC1CC1)N1CCN(Cc2ccncc2)c2ncccc2C1.O=C(O)C(F)(F)F.O=C(O)C(F)(F)F | 106.6
6 | CN1C[C@@H](F)[C@@H](OCc2nc3ccc(C#N)cc3[nH]2)C1 | 11.19
7 | Cc1ccc(C(=O)N2CCn3cc(CN(C)Cc4ccco4)nc3C2)o1.O=C(O)C(F)(F)F | -7.52
8 | CN(C)C(=O)N[C@H]1CN(Cc2ccc3c(c2)OCO3)[C@@H]2CCCO[C@H]12.O=C(O)C(F)(F)F | 93.48
9 | COCCNC(=O)[C@@H]1C[C@H]2[C@H](CCN2c2cc(OC)ncn2)O1 | 102.9
10 | CC(C)n1cnnc1CNC(=O)CCCOc1ccccc1F | -11.73
11 | CC(C)Nc1oc(-c2ccc(S(=O)(=O)N(C)C)o2)nc1C#N | 118.4
12 | O=C1NCC2(CCCN(C(=O)Nc3ccc4occc4c3)CC2)O1 (configuration not stated) | -22.41
13 | O=C(Cc1ccccc1Cl)NCCN1CCC(c2cccs2)CC1 | 167.3
14 | CCc1nc(CN(CC(N)=O)C(C)C)cs1 | -5.873
15 | CC1COCCN1C(=O)NCCn1ccnc1 (configuration not stated) | 4.662
16 | COCCC1CCCCN1Cc1nc(C2CC2)no1 (configuration not stated) | -11.16
17 | Cc1nn(C)c(Cl)c1C1CCCN1C(=O)c1cnn(C)c1C1CC1 (configuration not stated) | 93.32
18 | CCCc1nnnn1CC(=O)NCc1cccc(C)c1 | 98.23
19 | O=c1cc(N2CCCCC2)cnn1CCCn1cccn1 | 21.14
20 | CCn1cc2c(n1)C(COCC1CC1)CN(C(=O)c1cc(C)on1)C2 (configuration not stated) | -20.07
21 | CN(Cc1ccc(F)cc1)C(=O)CN1CCCC(Cn2cncn2)C1 (configuration not stated) | -5.404
22 | CCOc1cccc(CN(Cc2cnn(C)c2)CC(C)C)c1O | 5.177
23 | CC(=O)N1CCC(N2CCN3C(=O)N(Cc4ccccn4)C[C@H]3C2)CC1 | -4.667

Row | SMILES | Percent Effect [%]
24 | CC(C)CNC(=O)C1=NOC2(CCN(Cc3cccc(C#N)c3)C2)C1 (configuration not stated) | 102.8
25 | Cc1cnn(Cc2cc(F)ccc2F)c1NC(=O)C1COCCO1 (configuration not stated) | -3.747
26 | CCOc1ccc(-c2ccnc(COc3ccccc3)n2)cc1C(=O)O | -3.347
27 | Cc1nc2ccc(S(=O)(=O)Nc3c(C)nn(CC(=O)O)c3C)cc2s1 | 96.05
28 | Cc1nc(CN2CCCN(C(=O)c3c(C)oc(C)c3C)CC2)cs1 | 108.1
29 | CC(=O)Nc1ccc(C(=O)Nc2cnc3n2CCCC3)c(C)c1 | -9.74
30 | O=C(NCCN1CCOCC1)c1ccc(OCc2ccccc2)nc1 | -12.09
31 | CCOc1ccccc1CC(=O)N1C[C@@H](C(=O)O)[C@H](c2ccncc2)C1 | 102.2
32 | CC(=O)Nc1cccc(Cn2nc(C)nc2C)c1 | 5.981
33 | CCS(=O)(=O)CC(C)NC(=O)N(C)Cc1cc(Cl)cn1C (configuration not stated) | -1.914
34 | NC(=O)c1ccc(N2CCCCC2)c(NC(=O)c2ccc(Br)cc2)c1 | 7.886
35 | Cc1ccc(S(=O)(=O)Cc2nsc(N(C)C)n2)c(C)c1 | -1.61
36 | CN(Cc1ccc2c(c1)OCCO2)C(=O)Cn1ccccc1=O | -2.106
37 | Cn1nc(CN2CCCCC2)c2c1CN(Cc1ccoc1)C2.O=C(O)C(F)(F)F.O=C(O)C(F)(F)F | -5.276
38 | O=C(CCC(=O)N1CCC(Cc2ccc(CO)cc2)C1)c1ccccc1 (configuration not stated) | -6.413
39 | OC1CCCOC12CCN(Cc1nnc(-c3cccnc3)o1)CC2 (configuration not stated) | -12.47
40 | CCCN(C)c1ccc(C(=O)Nc2c(C)nn(C(C)C)c2C)cc1 | 9.882
41 | Cc1cn2c(n1)CCC(NC(=O)c1cncnc1C)C2 (configuration not stated) | 122.4
42 | CC(C)NC(=O)C1CN(C(=O)N2CCCC2)CC12CCOCC2 (configuration not stated) | -8.761
43 | COc1ncnc2c1CCN(C(=O)NCc1cccnc1)CC2.O=C(O)C(F)(F)F | 5.156
44 | COc1c(NC(=O)C(C)CCOc2ccccc2)c(C)nn1C (configuration not stated) | -7.796
45 | O=C(CSc1ccccc1)N1CCc2c(ncnc2N2CCOCC2)C1 | 3.982
46 | COc1cc(N2CCC3(CC2)CC(N2CCN(C)CC2)CO3)ncn1.O=C(O)C(F)(F)F.O=C(O)C(F)(F)F (configuration not stated) | -26.84

Row | SMILES | Percent Effect [%]
47 | O=C(Nc1ccc(OCc2cccc(F)c2)c(F)c1)C1COCCO1 (configuration not stated) | -24.38
48 | CC(C)Nc1nc2c(cc1C(=O)NCC1CC1)CCN(C)CC2.O=C(O)C(F)(F)F.O=C(O)C(F)(F)F | 0.01551
49 | O=C(NCc1ccco1)[C@H]1C[C@@H]2CCN(c3nncs3)C[C@H]2O1.O=C(O)C(F)(F)F | 106
50 | O=C(C1CCN(c2nc3nc[nH]c(=O)c3s2)CC1)N1CCCCC1 | 84.01
51 | CC1CN(C)CCN1Cc1cccc(C(=O)NCc2ccco2)c1 (configuration not stated) | 11.16
52 | O=C(CCc1cccs1)N1CCCC(N2CCNC2=O)C1 (configuration not stated) | 103.5
53 | CCCc1cc(N2CCC(NC3CCOCC3)CC2)nc(C)n1 | 29.8
54 | Cc1n[nH]cc1CNC(C)c1cccc(N2CCCC2=O)c1.Cl (configuration not stated) | 3.207
55 | O=C(O)C(F)(F)F.O=C1CC2(CCN(CCO)C2)CN1c1cccc(F)c1 (configuration not stated) | 6.062
56 | O=C1N(c2ccc(Cl)cc2)Cc2nc(=O)[nH]n21 | -10.7
57 | COC(=O)[C@H]1C[C@@H](O)CCN1S(=O)(=O)c1ccc(F)cc1F | -1.254
58 | COCc1ccc(CNC(=O)CN2CCc3ccccc32)cc1 | -11.7
59 | COc1cccc(-c2noc(-c3ccc(NCCCO)nc3)n2)c1OC | 11.35
60 | CN(Cc1nnc(C2CC2)o1)CC1CCCN1c1cccnn1 (configuration not stated) | 15.59
61 | Cc1ccc(-c2noc(C(C)(C)NS(C)(=O)=O)n2)cc1F | 124.7
62 | O=C(O)Cn1ccc(=O)c2cc(Cl)ccc21 | 96.7
63 | COc1ccccc1-n1cc(C(=O)NCCCn2nc(C)nc2C)cn1 | 95.25
64 | Cc1cc(CNC(=O)c2cc(COc3cncc(Cl)c3)on2)n[nH]1 | -4.866
65 | CC(c1ncc(-c2ccccc2)o1)N1CCN(C(=O)C(C)(C)C)CC1 (configuration not stated) | 102.5
66 | CC(C)c1cc(CN(C)C(=O)C(C)N2CCc3ccccc3C2)no1 (configuration not stated) | 103.9
67 | CC(C)NC(=O)Nc1ccccc1CN1CCOCC1 | 8.436
68 | CCc1ccc(C(=O)NC2CCN(c3cnn(C)c3)C2=O)o1 (configuration not stated) | 0.5002
69 | CC(C)(C#N)CCCS(=O)(=O)c1nccn1-c1cccc(F)c1 | -8.679

Row | SMILES | Percent Effect [%]
70 | CC(C)(NCc1ccc(C#N)cc1)c1ccc2c(c1)OCO2 | 0.339
71 | COCCN(CCOC)C(=O)c1ccoc1C | -2.566
72 | CN1CCOC2(CCCN(C(=O)C3CCCCC3)C2)C1.O=C(O)C(F)(F)F (configuration not stated) | -15.05
73 | CC(Cn1cccn1)NC(=O)NCCN1CCCCCC1=O (configuration not stated) | -10.88
74 | COc1ccccc1OCC(=O)N1CCC[C@]2(C[C@@H](OC)CO2)C1 | -30.12
75 | CCS(=O)(=O)NC(C(=O)NC)c1ccc(F)c(F)c1 (configuration not stated) | -1.609
76 | COC(=O)N1CCC(NC2CCSCC2)C1 (configuration not stated) | -0.02013
77 | COCC(=O)N1CCOC2(CCCN(c3cnccn3)C2)C1.O=C(O)C(F)(F)F (configuration not stated) | -12.12
78 | CCCN1C[C@H]2CC[C@@H]1CN(Cc1cccc(O)c1)C2 | 9.983
79 | O=C1NCCO[C@H]2CN(C(=O)CCc3ccccc3Cl)CC[C@@H]12 | -36.6
80 | Cc1cnc(C(=O)N2CCCC(c3c(C)c(=O)nc4n3CCC4)C2)cn1.Cl (configuration not stated) | 99.49
81 | CN1CCCN(C(=O)c2cnsn2)c2cc(F)ccc21 | 119.4
82 | CCn1cc2c(n1)C(COC)CN(Cc1ccccn1)C2 (configuration not stated) | -2.413
83 | CN(C)C(=O)C1CN(Cc2ccccc2)CCN(S(C)(=O)=O)C1 (configuration not stated) | 1.114
84 | Cc1ccc(CNCC2CCCn3ccnc32)s1 (configuration not stated) | -4.636
85 | Cc1ccc(C(=O)NCCCN(C)S(C)(=O)=O)cc1-n1cccc1 | 108.6
86 | CN1CCN(C(=O)c2cc(NC(=O)c3ccccc3)n(C)n2)CC1 | 103.5
87 | Cc1nn(C)c2ncnc(N3CCCC(OCc4cccnc4)C3)c12 (configuration not stated) | 4.594
88 | CN(Cc1cc2n(n1)CCNC2)Cc1cc(-c2ccccn2)no1 | -13.42
89 | O=C(COc1ccc2c(c1)CCC2)N1CCCC(n2cccn2)C1 (configuration not stated) | 22.49
90 | CN(CC1CCCCC1)C(=O)c1cn(C)nc1-c1cccnc1 | 20.64
91 | COc1ccccc1NC(=O)C1(c2ccccc2)CCOCC1 | 98.14
92 | COc1ccc(C(=O)NS(C)(=O)=O)cc1-c1ccccc1 | -13.07

Row | SMILES | Percent Effect [%]
93 | O=C1Cc2cc(NC(=O)N3CCCN(Cc4cccs4)CC3)ccc2N1 | -14
94 | Cc1ccc(S(=O)(=O)Nc2cccnc2O)cc1C | 0.1699
95 | O=S(=O)(NCCc1ccccc1F)N1CCOCC1 | 104.5
96 | Cc1ccc2c(c1)SCC(=O)N2CC(=O)N1CCC[C@H]1c1nc(C)no1 | 9.485
97 | Cc1c(CN2CCc3[nH]cnc3C2C(=O)O)[nH]c2ccc(F)cc12 (configuration not stated) | 4.217
98 | CCOCCC(=O)N1CCCN(c2ccccc2C)CC1 | 0.9002
99 | CC(=O)N1CCC(Cc2cnc(-c3c(C)nn(C)c3C)cn2)CC1 | 190.1
100 | CSCCC(=O)N1CCC(c2nccn2Cc2cscn2)CC1 | -27.24
101 | CN(C(=O)NCCCN1CCCC1)C1CCN(c2ccccc2)C1=O (configuration not stated) | -8.204
102 | CSCCCNc1nccc(-c2cc(C(=O)O)ccn2)n1 | -11.9
103 | CCC(=O)N1CCCC1c1n[nH]cc1-c1ccccc1F (configuration not stated) | 184.8
104 | Cc1cnn(CC(C)NCc2cc(=O)n3ccccc3n2)c1 (configuration not stated) | 4.155
105 | O=C(CCc1ccccc1)N1CCCCC1C1OCCO1 (configuration not stated) | -4.281
106 | COCCOCCCC(=O)N1CCC(Cc2ccccc2OC)CC1 | -18.09
107 | CC(C)NC(=O)NCc1ccc(C(=O)NC(C)Cn2cccn2)cc1 (configuration not stated) | 146.4
108 | CNc1ncc(CN(C)C(=O)CCc2[nH]nc3c2CCCC3)cn1 | 98.75
109 | CCN(CC1CN(Cc2ncc[nH]2)CCO1)c1cccnn1 (configuration not stated) | 4.051
110 | CC(=O)c1c(N(C)C)ccnc1C(F)(F)F | -9.795
111 | CC(C)n1ccnc1C1CCCN(c2ccnc3ccccc23)C1 (configuration not stated) | -21.91
112 | O=C1CCC(C(=O)NCc2nn(-c3ccccc3)c3c2CCC3)CN1 (configuration not stated) | 1.199
